The source of these data is PubChem BioAssay AID434931 (National Center for Advancing Translational Sciences (NCATS), 2010).

Inconclusive results are not listed. Calls of active or inactive are those of the source. Calls come from the whole dose curve; as a rule, active = well fitted inhibition curve with a large enough effect; inconclusive = small, poorly fitted or top-dose-only effect, or another doubt; inactive = no such curve, though single readings can be large or run the other way.

Sequence of Neuropeptide S receptor (Homo sapiens) (Q6W5P4 whole entry, looked up): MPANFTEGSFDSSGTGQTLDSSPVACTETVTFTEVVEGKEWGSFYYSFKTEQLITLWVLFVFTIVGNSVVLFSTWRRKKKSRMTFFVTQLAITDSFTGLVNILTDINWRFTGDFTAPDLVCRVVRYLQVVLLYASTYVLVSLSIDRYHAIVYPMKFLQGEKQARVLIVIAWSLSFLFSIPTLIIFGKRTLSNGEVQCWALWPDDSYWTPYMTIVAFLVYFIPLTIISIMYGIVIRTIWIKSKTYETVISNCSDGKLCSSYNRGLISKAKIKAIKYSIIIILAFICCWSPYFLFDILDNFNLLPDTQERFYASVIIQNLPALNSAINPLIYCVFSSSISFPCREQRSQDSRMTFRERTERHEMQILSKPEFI

This experiment has as its target Neuropeptide S receptor (Homo sapiens) (UniProt Q6W5P4). In words: Confirmation Concentration-Response Assay for Antagonists of the Neuropeptide S Receptor: Robust Characterization of Calcium Signal Transduction. To be noted: CHO-NPSR cells, NPS-induced calcium fluorescence (FDSS); series mostly up to 31.6 µM. The text has this: NIH Chemical Genomics Center [NCGC] NIH Molecular Libraries Probe Production centers Network [MLPCN] MLPCN Grant: X01-DA026210-01 Assay Submitter (PI): Heilig, Markus Alexander NCGC Assay Overview: Neuropeptide S receptor (NPSR), previously known as GPR154, is a recently de-orphanized G protein coupled receptor. Its endogenous ligand is the 20 amino acids peptide Neuropeptide S (NPS). […] NPS and its receptor are found in various tissues. Specifically they are highly expressed in brain areas that have been implicated in modulation of arousal, stress and anxiety. Central administration of NPS in mice produces an unusual profile of activity by inducing wakefulness and arousal, while at the same time suppressing anxiety. Therefore, NPSR may represent a novel drug target for the treatment of sleep and anxiety disorders. To identify NPSR antagonists, we developed a cell-based assay with transfected NPS receptor. NPS can stimulate the production of cAMP as well as release intracellular calcium in Chinese hamster ovary cells stably expressing NPS receptor. This change in intracellular calcium can be detected using a calcium indicator dye on a calcium imaging plate reader system (FDSS). This particular assay uses a high density of sampling across concentration-response space to establish more confidence estimates of potency.
NCGC Assay Protocol Summary: A Chinese hamster ovary (CHO) cell line stably expressing the NPS receptor (CHO-NPSR) was obtained from Dr. Heilig lab at NIAAA and maintained in F-12 Kaighn's media (Invitrogen, Carlsbad, CA, 21127) supplemented with 10 % FBS, 100 units/ml penicillin, 100 ug/ml streptomycin and 250 ug/ml geneticin at 37C, 5% CO2 in a humidified atmosphere. Before the assay, aliquots of cells were frozen and stored at -135C. The assay was performed on a FDSS-7000 kinetic plate reader in 1536-well format. For both agonist (1-220s) and antagonist (221-400s) phases, the maximums of kinetic fluorescence responses were converted separately into text files using the instrument's software data export utility. Data for agonist response were normalized to the controls for basal activity (DMSO only) and 100% activation (NPS). […] AC50 values were determined from concentration-response data modeled with the standard Hill equation. NPS 1536-well FDSS assay protocol: (1) Frozen CHO-NPSR cells were thaw, washed once with fresh media and resuspended in F-12 Kaighn's media supplemented with 10 % FBS, 100 units/ml penicillin and 100 ug/ml streptomycin. Cells were plated at 3 ul/well (1200 cells) to black, clear-bottom, tissue-culture treated 1536-well plates, and then cultured at 37C, 5 % CO2 for 16 to 30 hours. (2) Add 3 ul of calcium dye (from High Performance PBX Calcium Assay Kit, BD Biosciences). The calcium dye was prepared according to the manufactory's instruction. (3) Incubation at 37C, 5 % CO2 for 60 to 120 min. (4) Load plates to FDSS-7000. The following steps were performed on FDSS-7000. (5) Record fluorescent background (Ex 480 nm, Em 520-560 nm) for 10 s. (6) Add 23 nl/well of compound in DMSO solution. The final titration for each compound was between 0.6 nM and 46 uM. Record agonist response for 210 s. (7) Add 2 ul of stimulation reagent (1X HBSS buffer, 0.1% BSA, 60 nM NPS). Record antagonist response for 140 s. Keywords: MLSMR, MLPCN, NIH Roadmap, qHTS, NCGC, NPS, Neuropeptide S Antagonists
As for `COc1cccc(C2c3c(ncn(-c4ccncc4)c3=N)Oc3ccc4ccccc4c32)c1` (stereo not given), the Potency was 3910 nM (active).
Under `COc1ccc(C2c3ccc(OCc4ccccc4)cc3Oc3ncn(CCN4CCOCC4)c(=N)c32)cc1OC` (stereo not given) stands 11000 nM (active).
Under `COc1cccc(C2c3c(ncn(CCN4CCOCC4)c3=N)Oc3ccc4ccccc4c32)c1` (stereo not given) stands 1740 nM (active); under `COc1cccc(C2c3c(ncn(-c4ccc(Br)cc4)c3=N)Oc3ccc4ccccc4c32)c1` (stereo not given), 3100 nM (active).
On to `COc1cccc(C2c3c(ncn(-c4ccc(C#N)cc4)c3=N)Oc3ccc4ccccc4c32)c1` (stereo not given), for which the Potency is 1390 nM (active).
As for `COc1cccc(C2C(C#N)=C(NC(=O)NCc3ccccc3)Oc3ccc4ccccc4c32)c1` (stereo not given), the Potency entry was “inactive”.
Under `COc1cccc(C2c3c(ncn(-c4ccccc4)c3=N)Oc3ccc4ccccc4c32)c1OC` (stereo not given) stands 981 nM (active); under `COc1cccc(C2c3c(ncn(-c4ccccc4C(C)(C)C)c3=N)Oc3ccc4ccccc4c32)c1` (stereo not given), 1740 nM (active).
In the case of `COc1cccc(C2c3c(ncn(-c4ccc(-c5ccccc5)cc4)c3=N)Oc3ccc4ccccc4c32)c1` (stereo not given), the Potency result was “inactive”.
Under `COc1cccc(C2c3c(ncn(-c4cccc(Cl)c4)c3=N)Oc3ccc4ccccc4c32)c1` (stereo not given) stands 4380 nM (active).
As to `COc1cccc(C2c3c(ncn(-c4ccc(F)cc4)c3=N)Oc3ccc4ccccc4c32)c1` (stereo not given), the Potency was 2200 nM (active).
For `N=c1c2c(ccn1CCc1ccccc1)Oc1ccc3ccccc3c1C2c1ccccc1` (stereo not given), the Potency was 492 nM (active).
Under `COc1ccc(C2C3=C(N=CN(CCN4CCOCC4)C3N)Oc3ccccc32)cc1OC` (stereo not given) stands “inactive”; under `CC(C)(C)OC(=O)Nc1ncnc2c1C(c1ccccc1)c1c(ccc3ccccc13)O2` (stereo not given), “inactive”; under `Cc1nc2ccccn2c1C(O)(c1ccccc1)c1ccccc1`, 11300 nM (active).
For `COc1cccc(C2c3c(ncn(-c4cccc(C)c4)c3=N)Oc3ccc4ccccc4c32)c1` (stereo not given), the Potency is 3910 nM (active).
Under `O=C(Nc1ncnc2c1C(c1ccccc1)c1c(ccc3ccccc13)O2)c1ccccc1` (stereo not given) stands 4920 nM (active); under `CCOC(=O)c1ccc(-n2cnc3c(c2=N)C(c2cccc(OC)c2)c2c(ccc4ccccc24)O3)cc1` (stereo not given), 2460 nM (active).
Regarding `CCOC(=O)CCCC(=O)Nc1ncnc2c1C(c1ccccc1)c1c(ccc3ccccc13)O2` (stereo not given), the Potency is 2200 nM (active).
Under `COc1ccccc1C1c2c(ncn(-c3ccccc3)c2=N)Oc2ccc3ccccc3c21` (stereo not given) stands 4920 nM (active); under `O=C(CCc1ccccc1)Nc1ncnc2c1C(c1ccccc1)c1c(ccc3ccccc13)O2` (stereo not given), 1960 nM (active).
Take `COc1ccc(-n2cnc3c(c2=N)C(c2cccc(OC)c2)c2c(ccc4ccccc24)O3)cc1` (stereo not given): the Potency is 1740 nM (active).
With `COc1ccc(C2c3ccc4ccccc4c3Oc3ncn(CCN4CCOCC4)c(=N)c32)cc1OC` (stereo not given), the Potency is 3480 nM (active).
Under `COc1cccc(C2c3c(ncn(Cc4cccs4)c3=N)Oc3ccc4ccccc4c32)c1` (stereo not given) stands 3100 nM (active).
Under `N=c1c2c(ccn1-c1ccccc1)Oc1ccc3ccccc3c1C2c1ccccc1` (stereo not given) stands 220 nM (active); under `CCC(C)(CCN1CCOCC1)N(Cc1cc2ccccc2n(C)c1=O)C(=O)C1CCCCC1` (stereo not given), 1.35 nM (active); under `COc1ccc(C2c3c(nc(CCCc4ccccc4)[nH]c3=O)Oc3ccc4ccccc4c32)cc1OC` (stereo not given), “inactive”.
Regarding `N#CC1=C(NC=NCc2ccccc2)Oc2ccc3ccccc3c2C1c1ccccc1` (stereo not given), the Potency was 779 nM (active).
On to `N=c1c2c(ccn1Cc1ccccc1)Oc1ccc3ccccc3c1C2c1ccccc1` (stereo not given), for which the Potency is 3910 nM (active).
Under `COc1cccc(C2c3c(ncn(-c4ccccc4SC)c3=N)Oc3ccc4ccccc4c32)c1` (stereo not given) stands 24.6 nM (active); under `CCOC(=O)CCC(=O)Nc1ncnc2c1C(c1ccccc1)c1c(ccc3ccccc13)O2` (stereo not given), 1240 nM (active).
Under `COc1cccc(C2c3c(ncn(-c4ccc(NC(C)=O)cc4)c3=N)Oc3ccc4ccccc4c32)c1` (stereo not given) stands 4380 nM (active).
For `COc1cccc(C2c3c(ncn(-c4cccnc4)c3=N)Oc3ccc4ccccc4c32)c1` (stereo not given), the Potency was 1740 nM (active).
Under `COc1ccc(C2c3c(ncn(CCN4CCOCC4)c3=N)Oc3ccc4ccccc4c32)cc1OC` (stereo not given) stands 438 nM (active).
Turning to `COc1cccc(C2c3c(ncn(-c4ccccn4)c3=N)Oc3ccc4ccccc4c32)c1` (stereo not given), the Potency is 4920 nM (active).
Under `N=c1c2c(ncn1-c1ccccc1)Oc1ccc3ccccc3c1C2c1ccc2c(c1)OCCO2` (stereo not given) stands 276 nM (active); under `Nc1ncnc2c1C(c1ccccc1)c1c(ccc3ccccc13)O2` (stereo not given), 139 nM (active).
Under `COc1cccc(C2c3c(ncn(-c4ccc5c(c4)OCO5)c3=N)Oc3ccc4ccccc4c32)c1` (stereo not given) stands 43.8 nM (active).
As to `COc1ccc(C2c3c(ncn(CCCc4ccccc4)c3=N)Oc3ccc4ccccc4c32)cc1OC` (stereo not given), the Potency is 3910 nM (active).
Under `Fc1ccc(-c2c(P(=S)(c3ccccc3)c3ccccc3)n3ccccc3[n+]2C/C=C/c2ccccc2)cc1` stands 20.1 nM (active).
